We go through 22 molecules from PubChem BioAssay (EPA / NIEHS).

SMILES strings stand for the structures. Records with an inconclusive call do not appear. Calls of active or inactive are those of the source. Rule for the calls: active = hit-call score of the fitted dose curve at least 0.9, where 1 is the maximum; inconclusive = response in the unintended direction; inactive = score below 0.9.

The term AC50 denotes the concentration at which the activity in the assay is half-maximal.

human Protein Tyrosine Phosphatase Non-receptor Type 6 (PTPN6), PTPN6 (gene 5777), sequence (P29350 whole entry, looked up): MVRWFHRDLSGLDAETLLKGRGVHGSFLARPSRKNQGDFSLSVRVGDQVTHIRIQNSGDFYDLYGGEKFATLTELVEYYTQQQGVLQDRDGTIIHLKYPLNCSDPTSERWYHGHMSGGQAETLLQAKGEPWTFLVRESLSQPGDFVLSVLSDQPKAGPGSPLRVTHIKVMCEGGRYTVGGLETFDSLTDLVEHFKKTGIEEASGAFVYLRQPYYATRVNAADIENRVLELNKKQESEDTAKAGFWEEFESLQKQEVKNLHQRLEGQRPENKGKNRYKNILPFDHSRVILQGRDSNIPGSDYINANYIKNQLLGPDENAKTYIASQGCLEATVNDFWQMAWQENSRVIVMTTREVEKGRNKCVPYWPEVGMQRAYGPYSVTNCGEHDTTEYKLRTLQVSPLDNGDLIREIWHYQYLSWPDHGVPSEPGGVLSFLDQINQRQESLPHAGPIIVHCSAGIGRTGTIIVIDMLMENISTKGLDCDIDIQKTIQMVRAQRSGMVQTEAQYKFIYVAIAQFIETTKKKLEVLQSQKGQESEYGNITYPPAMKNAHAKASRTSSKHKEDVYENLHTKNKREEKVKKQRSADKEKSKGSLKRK
human Protein Tyrosine Phosphatase Receptor Type C (PTPRC), PTPRC (gene 5788), sequence (P08575 whole entry, looked up): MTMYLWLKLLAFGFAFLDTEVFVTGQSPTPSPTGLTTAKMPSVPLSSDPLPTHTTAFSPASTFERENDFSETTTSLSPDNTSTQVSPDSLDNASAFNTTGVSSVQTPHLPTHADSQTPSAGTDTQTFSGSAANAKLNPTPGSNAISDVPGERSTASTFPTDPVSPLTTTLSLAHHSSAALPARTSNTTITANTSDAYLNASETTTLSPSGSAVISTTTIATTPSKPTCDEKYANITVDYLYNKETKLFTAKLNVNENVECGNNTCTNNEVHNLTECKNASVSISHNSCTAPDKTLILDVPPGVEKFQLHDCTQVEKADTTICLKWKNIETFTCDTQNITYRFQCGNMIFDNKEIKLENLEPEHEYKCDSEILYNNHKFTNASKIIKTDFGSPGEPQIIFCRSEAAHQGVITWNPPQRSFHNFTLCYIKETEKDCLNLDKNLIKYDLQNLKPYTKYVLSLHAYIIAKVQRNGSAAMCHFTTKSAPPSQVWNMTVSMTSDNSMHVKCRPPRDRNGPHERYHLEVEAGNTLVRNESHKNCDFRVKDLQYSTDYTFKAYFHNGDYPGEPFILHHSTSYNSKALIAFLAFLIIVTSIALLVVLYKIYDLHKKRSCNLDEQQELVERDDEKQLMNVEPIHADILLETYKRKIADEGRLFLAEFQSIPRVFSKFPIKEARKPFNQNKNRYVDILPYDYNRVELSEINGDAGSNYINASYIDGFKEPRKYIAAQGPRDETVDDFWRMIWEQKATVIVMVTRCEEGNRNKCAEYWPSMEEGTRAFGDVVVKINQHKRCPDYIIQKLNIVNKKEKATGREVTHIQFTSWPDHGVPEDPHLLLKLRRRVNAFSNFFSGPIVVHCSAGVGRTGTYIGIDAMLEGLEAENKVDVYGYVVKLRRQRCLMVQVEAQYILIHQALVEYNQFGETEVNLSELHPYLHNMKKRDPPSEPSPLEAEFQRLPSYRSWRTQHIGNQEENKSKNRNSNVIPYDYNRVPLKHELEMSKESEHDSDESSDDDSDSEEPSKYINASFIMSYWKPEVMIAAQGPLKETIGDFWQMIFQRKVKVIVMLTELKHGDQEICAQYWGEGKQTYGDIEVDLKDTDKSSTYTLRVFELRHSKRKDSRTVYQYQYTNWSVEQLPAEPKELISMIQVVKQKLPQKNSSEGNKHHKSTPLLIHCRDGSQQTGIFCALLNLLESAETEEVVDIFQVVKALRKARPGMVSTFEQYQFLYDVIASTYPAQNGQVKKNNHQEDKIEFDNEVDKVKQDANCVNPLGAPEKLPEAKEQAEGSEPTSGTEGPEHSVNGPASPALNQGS
human Protein Tyrosine Phosphatase Non-receptor Type 9 (PTPN9), PTPN9 (gene 5780), sequence (P43378 whole entry, looked up): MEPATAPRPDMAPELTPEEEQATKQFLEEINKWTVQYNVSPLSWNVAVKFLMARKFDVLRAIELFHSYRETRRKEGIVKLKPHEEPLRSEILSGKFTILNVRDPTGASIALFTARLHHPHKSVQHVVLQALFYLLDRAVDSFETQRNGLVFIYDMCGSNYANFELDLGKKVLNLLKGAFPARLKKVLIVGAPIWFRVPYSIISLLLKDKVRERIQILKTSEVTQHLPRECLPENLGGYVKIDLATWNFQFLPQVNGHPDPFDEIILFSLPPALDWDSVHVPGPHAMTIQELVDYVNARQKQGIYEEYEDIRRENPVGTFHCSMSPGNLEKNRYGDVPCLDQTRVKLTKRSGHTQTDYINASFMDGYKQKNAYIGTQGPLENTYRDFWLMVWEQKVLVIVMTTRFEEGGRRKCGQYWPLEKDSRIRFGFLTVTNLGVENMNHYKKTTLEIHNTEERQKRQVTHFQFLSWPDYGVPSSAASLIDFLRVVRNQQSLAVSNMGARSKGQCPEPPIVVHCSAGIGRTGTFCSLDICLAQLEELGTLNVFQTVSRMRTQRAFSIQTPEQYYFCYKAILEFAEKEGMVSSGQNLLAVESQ

For the first assay, the target named is Tyrosine-protein phosphatase non-receptor type 12 (Homo sapiens) (UniProt Q05209). As to the kind of experiment: NVS_ENZ_hPTPN12: NovaScreen (NVS) Enzymatic Assay for human Protein Tyrosine Phosphatase Non-receptor Type 12 (PTPN12) (AID 2283204). In outline: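 Single-concentration duplicates (25 uM) preceded singleton concentration-response up to 50 uM for chemicals passing threshold. Cell-free recombinant PTPN12 activity was read 1.33 h after dosing via fluorescence after mobility-shift separation; loss of signal versus DMSO.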
As for `CC(C)(C)OOC(C)(C)C`, the molecule was classed as inactive. The same measure, in the same setting: as for `O=P1(N(CCCl)CCCl)NCCCO1` (stereo not drawn), the entry is “inactive”; as for `O=C(O)C(Cl)Cl`, “inactive”. Turning to `ClC1=C(Cl)C2(Cl)C3C(Cl)C(Cl)CC3C1(Cl)C2(Cl)Cl` (stereo not drawn), the call was inactive. Still for that read-out and setting: in the case of `O=c1ssc(Cl)c1Cl` it was “inactive”.

A further assay concerns the target human Protein Tyrosine Phosphatase Non-receptor Type 9 (PTPN9), PTPN9 (gene 5780) (UniProt P43378). The assay is described as follows: NVS_ENZ_hPTPN9: NovaScreen (NVS) Enzymatic Assay for human Protein Tyrosine Phosphatase Non-receptor Type 9 (PTPN9) (AID 2283209). As for the experimental part:
NVS_ENZ_hPTPN9 is a biochemical, single-readout assay that uses extracted gene-proteins from SF9 in a cell-free assay. Measurements were taken 1.33 hours after chemical dosing in a 384-well plate.NVS_ENZ_hPTPN9 is one of one assay component(s) measured or calculated from the NVS_ENZ_hPTPN9 assay. It is designed to make measurements of enzyme activity, a form of enzyme reporter, as detected with fluorescence intensity signals by Fluorescence and electrophoretic mobility shift technology.Data from the assay component NVS_ENZ_hPTPN9 was analyzed into 1 assay endpoint. This assay endpoint, NVS_ENZ_hPTPN9, was analyzed in the positive analysis fitting direction relative to DMSO as the negative control and baseline of activity. Using a type of enzyme reporter, loss-of-signal activity can be used to understand changes in the enzymatic activity as they relate to the gene PTPN9. Furthermore, this assay endpoint can be referred to as a primary readout, because this assay has produced multiple assay endpoints where this one serves a enzymatic activity function. To generalize the intended target to other relatable targets, this assay endpoint is annotated to the phosphatase intended target family, where the subfamily is non-receptor tyrosine phosphatase.
Binding assays used specific radioligands (tritiated, iodinated) with non-radioactive competitive displacement ligands in agonist or antagonist protocols (as indicated) and various reference compounds and inhibitors to titrate specific binding to receptors and transporters. Most enzyme assays (CYPs, kinases, phosphatases, proteases, HDACs) used recombinant protein and specific substrates (fluorescence mostly, some colorimetric and radioactive) and inhibitors, followed by a biochemical separation of substrate and product. All assays for the biochemical HTS were initially run in duplicate at a single concentration (10 uM for CYP450 assays and 25 uM for all others). […]
In the case of `CN(C)C(=O)Cl`, the AC50 is 41.7 µM (active). As to `OCC1CO1` (stereo not drawn), the call was inactive.

Take `CCC(C)(C)c1ccc(O)cc1`: the AC50 is 42.1 µM (active).

Another assay has as its target human Protein Tyrosine Phosphatase Non-receptor Type 6 (PTPN6), PTPN6 (gene 5777) (UniProt P29350). As to the kind of experiment: NVS_ENZ_hPTPN6: NovaScreen (NVS) Enzymatic Assay for human Protein Tyrosine Phosphatase Non-receptor Type 6 (PTPN6) (AID 2283210). In outline:
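Cell-free assay with recombinant PTPN6 expressed in SF9 cells, fluorescent substrate, product separated from substrate by electrophoretic mobility shift; read 1.33 hours after dosing. Primary screen in duplicate at 25 uM, actives retested in concentration series; DMSO baseline.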
Consider `CC(C)(C)OOC(C)(C)C`, for which the outcome was inactive. For `[N-]=[N+]=[N-]`, the molecule was classed as inactive. On the same count and under the same terms, in the case of `CN(C)C(=O)Cl` it was “inactive”; in that of `c1nc[nH]n1`, “inactive”. Turning to `ClC(Cl)c1ccccc1`, the molecule was called inactive. Regarding `CCOS(=O)(=O)OCC`, the call was inactive.

`O=C(O)C1C(C(=O)O)C2(Cl)C(Cl)=C(Cl)C1(Cl)C2(Cl)Cl` (stereo not drawn): the result was inactive.

The next assay deals with human Protein Tyrosine Phosphatase Receptor Type C (PTPRC), PTPRC (gene 5788) (UniProt P08575). As to the kind of experiment: NVS_ENZ_hPTPRC: NovaScreen (NVS) Enzymatic Assay for human Protein Tyrosine Phosphatase Receptor Type C (PTPRC) (AID 2283212). The gist of the method:
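Yeast-extracted human PTPRC used in a cell-free colorimetric enzyme activity read-out, 1 h after dosing. Primary screen in duplicate at 25 uM; actives rerun in concentration-response up to 50 uM, DMSO as baseline.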
Regarding `Cc1ccc(N)cc1N`, the concentration at half-maximal activity (AC50) was 32.2 µM (active). Regarding `Cc1ccc(O)cc1C`, the outcome was inactive.

For the molecule `O=P1(N(CCCl)CCCl)NCCCO1` (stereo not drawn), the molecule was classed as inactive. Take `Nc1ccc2ccccc2c1`: the AC50 was 12.3 µM (active). As for `CCCCN(CCCC)SN(C)C(=O)Oc1cccc2c1OC(C)(C)C2`, the AC50 was 7.97 µM (active).

For the next assay, the target named is human Rho Associated Coiled-coil Containing Protein Kinase 1 (ROCK1), ROCK1 (gene 6093) (UniProt Q13464). As to the kind of experiment: NVS_ENZ_hROCK1: NovaScreen (NVS) Enzymatic Assay for human Rho Associated Coiled-coil Containing Protein Kinase 1 (ROCK1) (AID 2283214). In outline: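 Cell-free recombinant human ROCK1 activity assay; fluorescent substrate and product separated by electrophoretic mobility shift, read 1 h after dosing. Screened in duplicate at 25 uM; loss of signal versus DMSO baseline scored as inhibition.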
human Rho Associated Coiled-coil Containing Protein Kinase 1 (ROCK1), ROCK1 (gene 6093), sequence (Q13464 whole entry, looked up): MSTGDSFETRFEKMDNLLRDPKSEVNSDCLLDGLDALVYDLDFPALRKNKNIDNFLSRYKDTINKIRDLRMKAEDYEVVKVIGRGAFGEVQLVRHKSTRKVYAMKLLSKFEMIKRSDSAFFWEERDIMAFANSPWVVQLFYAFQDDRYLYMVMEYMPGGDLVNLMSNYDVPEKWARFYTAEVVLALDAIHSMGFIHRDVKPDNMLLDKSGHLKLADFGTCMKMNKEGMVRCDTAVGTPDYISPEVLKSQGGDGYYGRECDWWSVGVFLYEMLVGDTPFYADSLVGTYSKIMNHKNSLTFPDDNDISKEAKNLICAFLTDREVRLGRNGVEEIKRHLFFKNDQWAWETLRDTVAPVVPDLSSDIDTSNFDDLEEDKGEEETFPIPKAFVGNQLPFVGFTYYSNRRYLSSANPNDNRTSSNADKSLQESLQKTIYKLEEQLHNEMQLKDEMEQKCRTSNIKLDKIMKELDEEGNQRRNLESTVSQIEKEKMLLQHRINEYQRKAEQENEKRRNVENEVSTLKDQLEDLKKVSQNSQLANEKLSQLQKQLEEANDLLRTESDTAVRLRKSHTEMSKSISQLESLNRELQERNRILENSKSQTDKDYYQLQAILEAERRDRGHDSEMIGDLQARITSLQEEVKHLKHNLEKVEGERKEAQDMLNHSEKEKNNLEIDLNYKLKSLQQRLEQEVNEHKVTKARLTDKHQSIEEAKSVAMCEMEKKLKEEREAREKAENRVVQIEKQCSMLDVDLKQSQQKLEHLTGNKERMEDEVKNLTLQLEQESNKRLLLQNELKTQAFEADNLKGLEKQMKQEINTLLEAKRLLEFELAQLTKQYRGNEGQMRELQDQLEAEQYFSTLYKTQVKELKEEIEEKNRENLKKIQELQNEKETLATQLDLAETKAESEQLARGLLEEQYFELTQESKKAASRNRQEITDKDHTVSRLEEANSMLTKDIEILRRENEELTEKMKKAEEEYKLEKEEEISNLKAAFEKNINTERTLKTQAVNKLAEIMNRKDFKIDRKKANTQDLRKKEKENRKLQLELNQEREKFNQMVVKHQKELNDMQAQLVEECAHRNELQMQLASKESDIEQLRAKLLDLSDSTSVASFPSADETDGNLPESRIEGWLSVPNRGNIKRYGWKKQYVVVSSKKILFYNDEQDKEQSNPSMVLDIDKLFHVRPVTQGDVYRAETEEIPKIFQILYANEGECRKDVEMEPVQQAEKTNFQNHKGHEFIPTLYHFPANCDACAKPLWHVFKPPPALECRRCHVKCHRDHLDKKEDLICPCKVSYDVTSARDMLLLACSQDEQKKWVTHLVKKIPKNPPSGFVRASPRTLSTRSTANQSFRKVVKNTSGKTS
Consider `CCOc1ccc(C(C)(C)COCc2cccc(Oc3ccccc3)c2)cc1`, for which the molecule was classed as inactive. Still for that read-out and setting: in the case of `O=P(Oc1ccccc1)(Oc1ccccc1)Oc1ccccc1` it was “inactive”; in that of `Cc1ccc([N+](=O)[O-])cc1C`, “inactive”.

A further assay deals with human Sirtuin 1 (SIRT1), SIRT1 (gene 23411) (UniProt Q96EB6). As to the kind of experiment: NVS_ENZ_hSIRT1: NovaScreen (NVS) Enzymatic Assay for human Sirtuin 1 (SIRT1) (AID 2283219). As for the experimental part: NVS_ENZ_hSIRT1 is a biochemical, single-readout assay that uses extracted gene-proteins in a cell-free assay. Measurements were taken 1 hour after chemical dosing in a 384-well plate.NVS_ENZ_hSIRT1 is one of one assay component(s) measured or calculated from the NVS_ENZ_hSIRT1 assay. It is designed to make measurements of enzyme activity, a form of enzyme reporter, as detected with fluorescence intensity signals by Fluorescence and electrophoretic mobility shift technology.Data from the assay component NVS_ENZ_hSIRT1 was analyzed into 1 assay endpoint. This assay endpoint, NVS_ENZ_hSIRT1, was analyzed in the positive analysis fitting direction relative to DMSO as the negative control and baseline of activity. Using a type of enzyme reporter, loss-of-signal activity can be used to understand changes in the enzymatic activity as they relate to the gene SIRT1. Furthermore, this assay endpoint can be referred to as a primary readout, because this assay has produced multiple assay endpoints where this one serves a enzymatic activity function. To generalize the intended target to other relatable targets, this assay endpoint is annotated to the hydrolase intended target family, where the subfamily is protein deacetylase.
human Sirtuin 1 (SIRT1), SIRT1 (gene 23411), sequence (Q96EB6 whole entry, looked up): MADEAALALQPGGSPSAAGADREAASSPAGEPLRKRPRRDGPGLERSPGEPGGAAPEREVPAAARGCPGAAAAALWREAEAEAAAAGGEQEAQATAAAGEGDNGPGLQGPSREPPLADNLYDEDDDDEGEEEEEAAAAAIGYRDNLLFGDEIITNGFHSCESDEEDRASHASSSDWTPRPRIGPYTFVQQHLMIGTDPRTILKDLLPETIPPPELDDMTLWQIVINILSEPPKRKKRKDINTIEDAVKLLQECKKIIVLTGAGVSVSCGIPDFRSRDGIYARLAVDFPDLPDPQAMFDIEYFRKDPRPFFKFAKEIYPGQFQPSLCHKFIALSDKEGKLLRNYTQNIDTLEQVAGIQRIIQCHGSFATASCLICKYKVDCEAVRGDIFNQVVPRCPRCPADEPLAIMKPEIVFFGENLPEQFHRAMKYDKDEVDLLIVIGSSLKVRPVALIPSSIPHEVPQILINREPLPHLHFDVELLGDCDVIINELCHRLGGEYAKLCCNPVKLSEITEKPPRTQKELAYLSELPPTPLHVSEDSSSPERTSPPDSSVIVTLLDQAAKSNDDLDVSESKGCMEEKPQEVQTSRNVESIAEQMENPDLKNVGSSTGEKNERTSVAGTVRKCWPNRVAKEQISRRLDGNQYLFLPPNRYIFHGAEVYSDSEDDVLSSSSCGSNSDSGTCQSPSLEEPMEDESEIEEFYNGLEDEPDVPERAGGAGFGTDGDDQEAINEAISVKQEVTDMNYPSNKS
Binding assays used specific radioligands (tritiated, iodinated) with non-radioactive competitive displacement ligands in agonist or antagonist protocols (as indicated) and various reference compounds and inhibitors to titrate specific binding to receptors and transporters. Most enzyme assays (CYPs, kinases, phosphatases, proteases, HDACs) used recombinant protein and specific substrates (fluorescence mostly, some colorimetric and radioactive) and inhibitors, followed by a biochemical separation of substrate and product. All assays for the biochemical HTS were initially run in duplicate at a single concentration (10 uM for CYP450 assays and 25 uM for all others). Assay-chemical combinations meeting a pre-defined threshold (e.g., 30% inhibition and other criteria defined below) were then run in singleton concentration-response format with maximum concentration of 20 uM for CYPs and 50 uM for all others. Each assay was run with positive and negative controls, and concurrent controls on every plate. The follow-up (secondary) screen tested active chemical-pairs in concentration series, as well as a few additional assays not tested in the primary screen, some selected negative inactives, and several cases re-run in the concentration series for confirmatory purposes.
On to `CSC(C)(C)C=NO`, for which the outcome was inactive. In the case of `O=P1(N(CCCl)CCCl)NCCCO1` (stereo not drawn), the molecule was classed as inactive. On the same count and under the same terms, in the case of `CCOc1ccc(C(C)(C)COCc2cccc(Oc3ccccc3)c2)cc1` it was “inactive”; in that of `Cc1ccc([N+](=O)[O-])cc1C`, “inactive”; in that of `CC(Cl)(Cl)C(=O)O`, “inactive”.
